{
  "source": "the supplement of paper PMC11001985",
  "data": [
    {"compound": "C#CCNC(=O)CCSSCCC(=O)NCCc1ccc(C=O)c(C=O)c1", "test": "lysine labeling ratio R10:1 (500 µM / 50 µM probe), SILAC-ABPP in living cells; higher = lower intrinsic lysine reactivity toward the probe, active = 2 or less", "conditions": "HeLa; probe concentrations 500 vs 50 µM", "summary_of_the_method": "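SILAC light and heavy living HeLa cells in PBS at room temperature were labelled with 50 µM or 500 µM of an alkyne-tagged, disulfide-linked lysine probe, with forward and reverse label swaps. Mixed lysates were clicked to biotin-azide, trypsin-digested, captured on neutravidin, DTT-released, alkylated and analysed by LC-MS/MS on a TIMS-TOF Pro. R is the filtered median high-probe/low-probe MS1 peptide ratio per lysine, then the median across forward and reverse replicates. Ratios are capped at 20.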", "values": [
      {"target": "UniProt P62258 (lysine site: K125)", "lysine labeling ratio R10:1": "1.05 (active)"},
      {"target": "UniProt P21589 (lysine site: K536)", "lysine labeling ratio R10:1": "1.24 (active)"},
      {"target": "ANPEP (lysine site: K379) (UniProt P15144)", "sequence (P15144 whole entry)": "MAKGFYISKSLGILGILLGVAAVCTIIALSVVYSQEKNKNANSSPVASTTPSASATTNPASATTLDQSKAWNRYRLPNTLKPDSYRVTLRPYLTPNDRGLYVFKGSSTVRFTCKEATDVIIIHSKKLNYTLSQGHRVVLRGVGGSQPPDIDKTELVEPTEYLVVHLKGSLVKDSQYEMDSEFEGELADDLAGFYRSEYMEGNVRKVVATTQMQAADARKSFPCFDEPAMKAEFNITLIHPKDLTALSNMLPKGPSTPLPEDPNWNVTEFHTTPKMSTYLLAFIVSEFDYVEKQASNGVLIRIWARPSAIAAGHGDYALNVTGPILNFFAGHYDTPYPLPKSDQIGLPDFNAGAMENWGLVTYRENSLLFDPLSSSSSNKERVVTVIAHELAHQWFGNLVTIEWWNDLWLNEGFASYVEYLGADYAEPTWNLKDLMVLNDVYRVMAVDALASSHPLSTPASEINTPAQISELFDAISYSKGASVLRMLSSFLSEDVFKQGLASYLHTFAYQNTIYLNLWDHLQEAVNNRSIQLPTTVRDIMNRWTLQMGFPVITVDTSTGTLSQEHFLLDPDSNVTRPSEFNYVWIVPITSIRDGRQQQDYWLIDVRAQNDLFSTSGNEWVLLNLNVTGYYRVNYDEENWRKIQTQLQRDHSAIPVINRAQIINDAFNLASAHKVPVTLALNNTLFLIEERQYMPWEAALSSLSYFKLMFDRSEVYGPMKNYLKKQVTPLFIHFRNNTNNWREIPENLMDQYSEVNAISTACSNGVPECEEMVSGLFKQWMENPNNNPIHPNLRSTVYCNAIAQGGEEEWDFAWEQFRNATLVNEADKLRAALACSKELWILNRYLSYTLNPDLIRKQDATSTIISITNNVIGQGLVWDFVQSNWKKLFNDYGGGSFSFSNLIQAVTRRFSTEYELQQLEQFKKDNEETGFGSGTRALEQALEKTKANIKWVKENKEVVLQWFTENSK", "lysine labeling ratio R10:1": "0.5 (active)"},
      {"target": "JUP (lysine site: K656) (UniProt P14923)", "lysine labeling ratio R10:1": "0.972 (active)"},
      {"target": "CDH2 (lysine site: K189) (UniProt P19022)", "lysine labeling ratio R10:1": "4.45 (inactive)"},
      {"target": "TLN1 (lysine site: K875) (UniProt Q9Y490)", "lysine labeling ratio R10:1": "7.4 (inactive)"},
      {"target": "RAB13 (lysine site: K58) (UniProt P51153)", "lysine labeling ratio R10:1": "13.2 (inactive)"},
      {"target": "CACNA2D1 (lysine site: K106) (UniProt P54289)", "lysine labeling ratio R10:1": "3.84 (inactive)"},
      {"target": "SDCBP (lysine site: K124) (UniProt O00560)", "lysine labeling ratio R10:1": "1.6 (active)"},
      {"target": "SLC39A6 (lysine site: K249) (UniProt Q13433)", "sequence (Q13433 whole entry)": "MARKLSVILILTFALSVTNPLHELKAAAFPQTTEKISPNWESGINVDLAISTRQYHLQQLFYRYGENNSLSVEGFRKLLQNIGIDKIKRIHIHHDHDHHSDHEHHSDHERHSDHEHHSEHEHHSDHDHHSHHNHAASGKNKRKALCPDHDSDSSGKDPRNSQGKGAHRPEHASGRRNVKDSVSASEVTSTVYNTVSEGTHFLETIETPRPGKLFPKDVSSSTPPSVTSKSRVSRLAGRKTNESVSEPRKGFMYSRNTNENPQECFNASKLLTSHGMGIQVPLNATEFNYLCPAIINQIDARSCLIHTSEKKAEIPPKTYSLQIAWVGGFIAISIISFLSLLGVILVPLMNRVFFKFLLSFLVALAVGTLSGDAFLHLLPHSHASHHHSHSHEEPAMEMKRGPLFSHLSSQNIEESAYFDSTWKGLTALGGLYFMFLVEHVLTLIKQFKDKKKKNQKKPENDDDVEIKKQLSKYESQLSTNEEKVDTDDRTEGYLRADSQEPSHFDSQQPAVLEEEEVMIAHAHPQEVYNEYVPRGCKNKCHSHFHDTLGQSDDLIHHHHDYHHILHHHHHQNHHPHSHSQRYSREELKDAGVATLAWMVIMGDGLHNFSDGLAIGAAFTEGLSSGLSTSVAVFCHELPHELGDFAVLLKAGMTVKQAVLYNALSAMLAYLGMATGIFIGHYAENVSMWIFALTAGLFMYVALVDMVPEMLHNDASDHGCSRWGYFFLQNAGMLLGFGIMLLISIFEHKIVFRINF", "lysine labeling ratio R10:1": "3.94 (inactive)"},
      {"target": "UniProt Q15149 (lysine site: K1886)", "lysine labeling ratio R10:1": "1.49 (active)"},
      {"target": "CLTC (lysine site: K389) (UniProt Q00610)", "sequence (Q00610 whole entry)": "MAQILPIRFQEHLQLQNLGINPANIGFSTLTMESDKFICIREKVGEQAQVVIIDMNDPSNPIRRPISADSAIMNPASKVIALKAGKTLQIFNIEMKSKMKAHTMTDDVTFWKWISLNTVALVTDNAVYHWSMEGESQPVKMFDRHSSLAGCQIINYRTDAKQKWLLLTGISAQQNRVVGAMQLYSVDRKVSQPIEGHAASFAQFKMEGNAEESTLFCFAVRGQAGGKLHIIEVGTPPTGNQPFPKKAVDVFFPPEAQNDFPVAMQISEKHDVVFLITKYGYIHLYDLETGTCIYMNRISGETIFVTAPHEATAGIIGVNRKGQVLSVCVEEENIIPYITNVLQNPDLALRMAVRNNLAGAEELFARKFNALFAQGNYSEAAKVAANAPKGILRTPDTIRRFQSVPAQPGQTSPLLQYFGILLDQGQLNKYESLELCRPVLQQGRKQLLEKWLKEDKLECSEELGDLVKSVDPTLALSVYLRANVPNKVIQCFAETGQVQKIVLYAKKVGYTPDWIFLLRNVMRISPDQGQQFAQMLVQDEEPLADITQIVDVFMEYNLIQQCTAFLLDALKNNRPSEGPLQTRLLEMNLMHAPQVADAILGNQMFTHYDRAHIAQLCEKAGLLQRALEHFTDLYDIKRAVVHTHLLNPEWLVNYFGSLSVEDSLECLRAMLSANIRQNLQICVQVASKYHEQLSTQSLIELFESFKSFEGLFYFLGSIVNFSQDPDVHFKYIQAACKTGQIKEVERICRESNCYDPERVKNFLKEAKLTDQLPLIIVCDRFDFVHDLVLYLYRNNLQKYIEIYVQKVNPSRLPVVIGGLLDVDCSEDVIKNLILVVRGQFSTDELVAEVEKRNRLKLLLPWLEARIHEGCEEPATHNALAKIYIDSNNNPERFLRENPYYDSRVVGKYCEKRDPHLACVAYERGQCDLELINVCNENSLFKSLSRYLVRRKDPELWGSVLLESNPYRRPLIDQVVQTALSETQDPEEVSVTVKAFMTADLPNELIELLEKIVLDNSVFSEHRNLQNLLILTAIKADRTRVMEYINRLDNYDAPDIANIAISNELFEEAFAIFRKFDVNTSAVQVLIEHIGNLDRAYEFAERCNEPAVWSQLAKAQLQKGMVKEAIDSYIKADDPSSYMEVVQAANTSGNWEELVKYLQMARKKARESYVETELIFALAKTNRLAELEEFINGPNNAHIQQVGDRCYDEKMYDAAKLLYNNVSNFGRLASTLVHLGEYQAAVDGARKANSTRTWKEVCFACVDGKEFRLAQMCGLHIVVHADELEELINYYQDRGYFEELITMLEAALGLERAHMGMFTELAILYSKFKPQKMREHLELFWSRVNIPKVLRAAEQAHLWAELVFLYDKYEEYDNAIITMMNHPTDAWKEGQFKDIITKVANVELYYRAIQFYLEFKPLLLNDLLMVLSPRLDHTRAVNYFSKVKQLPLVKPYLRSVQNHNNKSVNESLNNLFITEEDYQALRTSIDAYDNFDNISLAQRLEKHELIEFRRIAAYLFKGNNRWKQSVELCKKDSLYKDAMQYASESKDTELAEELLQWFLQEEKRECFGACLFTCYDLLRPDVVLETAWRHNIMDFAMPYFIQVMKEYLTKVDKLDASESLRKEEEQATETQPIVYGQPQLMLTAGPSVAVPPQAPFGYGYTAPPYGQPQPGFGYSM", "lysine labeling ratio R10:1": "5.78 (inactive)"},
      {"target": "MSN (lysine site: K151) (UniProt P26038)", "sequence (P26038 whole entry)": "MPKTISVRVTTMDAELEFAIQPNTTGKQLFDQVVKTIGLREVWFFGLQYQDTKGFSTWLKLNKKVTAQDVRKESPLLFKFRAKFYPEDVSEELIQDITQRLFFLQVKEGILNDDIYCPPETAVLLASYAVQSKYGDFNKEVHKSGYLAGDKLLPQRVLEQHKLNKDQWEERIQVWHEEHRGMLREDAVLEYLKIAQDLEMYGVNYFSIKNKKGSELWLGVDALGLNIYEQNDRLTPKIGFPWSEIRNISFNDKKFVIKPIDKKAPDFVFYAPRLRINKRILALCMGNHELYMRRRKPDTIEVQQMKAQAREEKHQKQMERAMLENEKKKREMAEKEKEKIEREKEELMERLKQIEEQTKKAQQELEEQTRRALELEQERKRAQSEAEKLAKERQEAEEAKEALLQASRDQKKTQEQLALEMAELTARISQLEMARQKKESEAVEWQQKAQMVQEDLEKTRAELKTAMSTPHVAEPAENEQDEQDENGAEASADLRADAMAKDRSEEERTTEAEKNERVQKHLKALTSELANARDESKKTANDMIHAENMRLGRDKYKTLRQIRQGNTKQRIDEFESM", "lysine labeling ratio R10:1": "2.26 (inactive)"},
      {"target": "ALCAM (lysine site: K76) (UniProt Q13740)", "lysine labeling ratio R10:1": "6.62 (inactive)"},
      {"target": "UniProt P62888 (lysine site: K44)", "lysine labeling ratio R10:1": "2.17 (inactive)"},
      {"target": "UniProt P25705 (lysine site: K230)", "lysine labeling ratio R10:1": "2.24 (inactive)"},
      {"target": "UniProt P02533 (lysine site: K251)", "lysine labeling ratio R10:1": "5.36 (inactive)"},
      {"target": "UniProt P62805 (lysine site: K13)", "lysine labeling ratio R10:1": "2.71 (inactive)"},
      {"target": "CYR61 (lysine site: K378) (UniProt O00622)", "lysine labeling ratio R10:1": "1.08 (active)"},
      {"target": "GANAB (lysine site: K269) (UniProt Q14697)", "lysine labeling ratio R10:1": "2.12 (inactive)"},
      {"target": "ANXA3 (lysine site: K184) (UniProt P12429)", "lysine labeling ratio R10:1": "1.13 (active)"},
      {"target": "CLTC (lysine site: K1516) (UniProt Q00610)", "lysine labeling ratio R10:1": "1.45 (active)"},
      {"target": "EPRS (lysine site: K360) (UniProt P07814)", "lysine labeling ratio R10:1": "1.77 (active)"},
      {"target": "UniProt P05106 (lysine site: K98)", "lysine labeling ratio R10:1": "1.59 (active)"},
      {"target": "FN1 (lysine site: K2027) (UniProt P02751)", "lysine labeling ratio R10:1": "13 (inactive)"},
      {"target": "CD55 (lysine site: K110) (UniProt P08174)", "lysine labeling ratio R10:1": "2.89 (inactive)"},
      {"target": "SPTBN1 (lysine site: K1421) (UniProt Q01082)", "lysine labeling ratio R10:1": "3.37 (inactive)"},
      {"target": "CCT3 (lysine site: K78) (UniProt P49368)", "sequence (P49368 whole entry)": "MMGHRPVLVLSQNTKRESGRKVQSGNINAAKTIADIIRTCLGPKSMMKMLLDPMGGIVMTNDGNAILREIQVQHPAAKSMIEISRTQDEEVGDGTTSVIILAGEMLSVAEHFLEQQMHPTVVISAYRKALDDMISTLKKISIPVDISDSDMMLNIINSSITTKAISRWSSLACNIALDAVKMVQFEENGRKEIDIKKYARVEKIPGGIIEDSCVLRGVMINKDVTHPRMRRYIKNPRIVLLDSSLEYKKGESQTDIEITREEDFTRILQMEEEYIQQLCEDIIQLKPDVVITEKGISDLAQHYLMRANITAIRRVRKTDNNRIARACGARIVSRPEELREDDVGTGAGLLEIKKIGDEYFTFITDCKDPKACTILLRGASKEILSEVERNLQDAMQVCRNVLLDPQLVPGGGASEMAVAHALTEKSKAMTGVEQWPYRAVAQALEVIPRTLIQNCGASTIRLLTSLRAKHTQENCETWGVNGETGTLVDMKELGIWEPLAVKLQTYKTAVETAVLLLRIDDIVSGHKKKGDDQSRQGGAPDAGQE", "lysine labeling ratio R10:1": "4.07 (inactive)"},
      {"target": "UniProt P62913 (lysine site: K52)", "lysine labeling ratio R10:1": "2.77 (inactive)"},
      {"target": "SMOC1 (lysine site: K308) (UniProt Q9H4F8)", "lysine labeling ratio R10:1": "4.95 (inactive)"},
      {"target": "AKR1B1 (lysine site: K263) (UniProt P15121)", "lysine labeling ratio R10:1": "8.32 (inactive)"},
      {"target": "UniProt Q14964 (lysine site: K63)", "lysine labeling ratio R10:1": "2.17 (inactive)"},
      {"target": "PAICS (lysine site: K247) (UniProt P22234)", "lysine labeling ratio R10:1": "1.41 (active)"},
      {"target": "VAT1 (lysine site: K391) (UniProt Q99536)", "lysine labeling ratio R10:1": "2.03 (inactive)"},
      {"target": "FBL (lysine site: K131) (UniProt P22087)", "lysine labeling ratio R10:1": "2.15 (inactive)"},
      {"target": "XRCC6 (lysine site: K297) (UniProt P12956)", "lysine labeling ratio R10:1": "1.09 (active)"},
      {"target": "UniProt P83881 (lysine site: K38)", "lysine labeling ratio R10:1": "1.61 (active)"},
      {"target": "UniProt Q9NYU2 (lysine site: K356)", "lysine labeling ratio R10:1": "1.45 (active)"},
      {"target": "CSRP1 (lysine site: K112) (UniProt P21291)", "lysine labeling ratio R10:1": "1.46 (active)"},
      {"target": "G6PD (lysine site: K432) (UniProt P11413)", "sequence (P11413 whole entry)": "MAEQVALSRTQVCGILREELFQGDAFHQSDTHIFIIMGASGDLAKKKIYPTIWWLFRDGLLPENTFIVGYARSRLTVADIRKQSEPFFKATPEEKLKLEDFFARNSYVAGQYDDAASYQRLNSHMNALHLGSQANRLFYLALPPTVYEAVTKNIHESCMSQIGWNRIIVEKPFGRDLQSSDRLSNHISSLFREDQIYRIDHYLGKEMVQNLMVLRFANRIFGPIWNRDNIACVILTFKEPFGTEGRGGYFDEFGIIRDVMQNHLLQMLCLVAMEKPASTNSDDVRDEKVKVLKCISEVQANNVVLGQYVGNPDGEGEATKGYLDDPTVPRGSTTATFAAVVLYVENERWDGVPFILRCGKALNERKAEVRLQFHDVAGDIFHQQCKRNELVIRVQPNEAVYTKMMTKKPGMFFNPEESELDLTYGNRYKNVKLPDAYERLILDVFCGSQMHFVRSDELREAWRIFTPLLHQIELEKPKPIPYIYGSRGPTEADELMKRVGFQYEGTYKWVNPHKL", "lysine labeling ratio R10:1": "1.85 (active)"}
    ]}
  ]
}
